Records with an inconclusive call do not appear. The source made the active and inactive calls. Rule for the calls, unless noted: active = hit-call score of the fitted dose curve at least 0.9, where 1 is the maximum; inactive = score below 0.9.
Columns and labels:
[1] = ACEA_ER_80hr: ACEA Biosciences xCELLigence Real-Time Cell Analysis on Estrogen Receptor Agonism for Proliferation (AID 2282667; active = hit-call score of the fitted dose curve at least 0.9, where 1 is the maximum); conditions: T47D proliferation, impedance (xCELLigence), 80 h
How it was run: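 Impedance readout (RT-CES) of T47D proliferation at 80 h post-dose; gain of signal vs DMSO baseline. Compounds: 8 conc, 1:4 serial, top 100 uM final, ≤0.5% DMSO; biological duplicate.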

[2] = ATG_CRE_CIS: Attagene CIS-FACTORIAL HepG2 Assay for human cAMP Responsive Element (CRE) binding protein 3 (AID 2282926); conditions: HepG2 CRE cis-reporter, Attagene multiplexed mRNA; actives raise or lower the signal
How it was run: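 Readout: fluorescently labelled reporter transcripts resolved by capillary electrophoresis after RT-PCR, taken 24 h post-dosing in transfected HepG2. Endogenous transcription factor activity drives each cis-element reporter; gain or loss of signal fitted relative to DMSO control.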

[3] = molecular target: CCAAT/enhancer-binding protein beta (Homo sapiens) (UniProt P17676); test: ATG_C_EBP_CIS: Attagene CIS-FACTORIAL HepG2 Assay for human CCAAT/Enhancer Binding Protein (C/EBP) beta (AID 2282927); conditions: HepG2 Attagene cis-factorial transcription factor reporter; actives raise or lower the signal
Chain of CCAAT/enhancer-binding protein beta (Homo sapiens) (P17676 whole entry, looked up): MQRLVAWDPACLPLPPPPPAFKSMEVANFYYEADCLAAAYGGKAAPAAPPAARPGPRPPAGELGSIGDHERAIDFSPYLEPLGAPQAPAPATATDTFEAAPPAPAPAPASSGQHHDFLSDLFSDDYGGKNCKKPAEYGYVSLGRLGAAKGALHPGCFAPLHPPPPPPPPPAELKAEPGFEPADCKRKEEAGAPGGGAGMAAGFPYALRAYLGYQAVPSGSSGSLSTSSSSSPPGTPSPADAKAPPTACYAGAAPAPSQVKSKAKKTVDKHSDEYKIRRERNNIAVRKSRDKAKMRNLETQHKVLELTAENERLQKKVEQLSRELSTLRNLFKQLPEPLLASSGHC
How it was run: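 HepG2, transient MRTU transfection, 24 h treatment. RT-PCR plus CE fluorescence; DMSO negative control, bidirectional fit.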

[4] = ATG_CMV_CIS: Attagene CIS-FACTORIAL HepG2 Assay for human CMV (Internal Marker) (AID 2282928); conditions: HepG2 CMV promoter reporter, transcription factor profiling; actives raise or lower the signal;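 note: endpoint acts as a background internal control marker rather than a target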
How it was run: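 24 h chemical treatment, HepG2 with transient multi-reporter transfection; RNA → oligo(dT) RT → PCR → 6-FAM extension → HpaI digest → CE fluorescence. Bidirectional fit, DMSO negative control.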

[5] = molecular target: Aryl hydrocarbon receptor (Homo sapiens) (UniProt P35869); test: ATG_Ahr_CIS: Attagene CIS-FACTORIAL HepG2 Assay for human Aryl Hydrocarbon Receptor (Ahr) (AID 2282930); conditions: HepG2 AhR cis-factorial reporter transcription; actives raise or lower the signal
Chain of Aryl hydrocarbon receptor (Homo sapiens) (P35869 whole entry, looked up): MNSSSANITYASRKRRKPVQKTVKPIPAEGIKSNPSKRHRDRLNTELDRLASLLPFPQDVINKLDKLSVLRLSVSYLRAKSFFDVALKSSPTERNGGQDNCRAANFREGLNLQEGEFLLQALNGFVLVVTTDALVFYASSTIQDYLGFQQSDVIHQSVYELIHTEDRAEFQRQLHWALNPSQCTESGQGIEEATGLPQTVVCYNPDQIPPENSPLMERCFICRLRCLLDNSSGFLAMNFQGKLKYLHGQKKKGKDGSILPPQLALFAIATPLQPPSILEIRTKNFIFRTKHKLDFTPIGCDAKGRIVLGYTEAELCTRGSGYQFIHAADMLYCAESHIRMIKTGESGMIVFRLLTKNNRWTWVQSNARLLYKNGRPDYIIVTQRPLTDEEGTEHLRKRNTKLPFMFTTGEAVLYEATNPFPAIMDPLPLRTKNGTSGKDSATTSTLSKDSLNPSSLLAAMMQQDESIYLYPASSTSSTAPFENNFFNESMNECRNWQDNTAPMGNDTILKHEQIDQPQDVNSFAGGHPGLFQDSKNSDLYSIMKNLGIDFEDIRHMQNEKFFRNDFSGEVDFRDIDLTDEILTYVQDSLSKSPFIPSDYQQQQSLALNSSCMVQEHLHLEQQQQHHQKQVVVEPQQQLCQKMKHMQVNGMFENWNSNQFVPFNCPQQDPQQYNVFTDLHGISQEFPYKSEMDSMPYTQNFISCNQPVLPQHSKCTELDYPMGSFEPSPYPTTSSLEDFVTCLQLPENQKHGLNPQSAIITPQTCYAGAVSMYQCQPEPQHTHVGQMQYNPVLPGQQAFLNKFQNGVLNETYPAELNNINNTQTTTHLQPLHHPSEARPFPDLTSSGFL
How it was run: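 Endogenous factor activity is tracked through cis-promoter reporter units transfected into HepG2 cells. Transcript levels at 24 h are read by fluorescent RT-PCR and capillary electrophoresis, with activity in either direction scored relative to DMSO.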

[6] = ATG_AP_1_CIS: Attagene CIS-FACTORIAL HepG2 Assay for human Activator Protein 1 (AP-1) (AID 2282931); conditions: HepG2 Attagene cis-factorial AP-1 reporter mRNA; actives raise or lower the signal
How it was run: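 After 24 h incubation with test chemical, RNA from transfected HepG2 cells was reverse-transcribed, amplified, fluorescently labelled and digested before capillary electrophoresis. Reporters were driven by cis-regulatory promoters; activity fitted bidirectionally versus DMSO.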

[7] = ATG_AP_2_CIS: Attagene CIS-FACTORIAL HepG2 Assay for human Activator Protein 2 (AP-2) (AID 2282932); conditions: HepG2 AP-2 cis-reporter, Attagene transcription factor profiling; actives raise or lower the signal
How it was run: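 Liver-derived HepG2 line, cis-reporter system measuring endogenous factors; 24 h dosing; reporter mRNA detected by fluorescent RT-PCR and capillary electrophoresis.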

[8] = ATG_BRE_CIS: Attagene CIS-FACTORIAL HepG2 Assay for human Bone Morphogenetic Protein (BMP) Response Element (BRE) (AID 2282933); conditions: HepG2 BMP response element reporter, Attagene transcription factor profiling; actives raise or lower the signal
How it was run: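 A HepG2 multiplex reporter system measured inducible reporter mRNA 24 h post-dosing. Detection: RT-PCR, 6-FAM primer extension, HpaI digestion, capillary electrophoresis. Activity fitted bidirectionally relative to DMSO.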

[9] = molecular target: Retinoic acid receptor alpha (Homo sapiens) (UniProt P10276); test: ATG_DR5_RAR_CIS: Attagene CIS-FACTORIAL HepG2 Assay for human Retinoic Acid Receptor Alpha (RARE), DR5 submotif (AID 2282934); conditions: HepG2 Attagene cis-factorial RARE DR5 reporter, mRNA; actives raise or lower the signal
Chain of Retinoic acid receptor alpha (Homo sapiens) (P10276 whole entry, looked up): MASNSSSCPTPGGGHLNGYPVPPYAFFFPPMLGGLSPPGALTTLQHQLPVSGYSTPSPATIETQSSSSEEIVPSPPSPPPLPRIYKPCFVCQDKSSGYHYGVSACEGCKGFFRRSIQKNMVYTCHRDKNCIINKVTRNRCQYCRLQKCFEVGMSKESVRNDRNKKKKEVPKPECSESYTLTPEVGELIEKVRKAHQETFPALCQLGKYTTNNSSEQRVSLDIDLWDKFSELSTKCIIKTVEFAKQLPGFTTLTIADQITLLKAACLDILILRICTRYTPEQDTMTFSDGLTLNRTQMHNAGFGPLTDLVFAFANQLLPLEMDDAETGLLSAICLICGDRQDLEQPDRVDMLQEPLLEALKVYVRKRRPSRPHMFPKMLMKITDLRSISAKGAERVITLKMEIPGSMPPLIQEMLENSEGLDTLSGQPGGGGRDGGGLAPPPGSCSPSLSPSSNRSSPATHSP
How it was run: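 After 24 h of chemical exposure, transiently transfected HepG2 cells were lysed for total RNA; the DR5-regulated reporter transcript was quantified via RT-PCR and capillary electrophoresis, with activity fitted bidirectionally against DMSO.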

[10] = molecular target: Transcription factor E2F1 (Homo sapiens) (UniProt Q01094); test: ATG_E2F_CIS: Attagene CIS-FACTORIAL HepG2 Assay for human E2F Transcription Factor 1 (AID 2282935); conditions: HepG2 Attagene cis-reporter, E2F reporter RNA transcripts; actives raise or lower the signal
Chain of Transcription factor E2F1 (Homo sapiens) (Q01094 whole entry, looked up): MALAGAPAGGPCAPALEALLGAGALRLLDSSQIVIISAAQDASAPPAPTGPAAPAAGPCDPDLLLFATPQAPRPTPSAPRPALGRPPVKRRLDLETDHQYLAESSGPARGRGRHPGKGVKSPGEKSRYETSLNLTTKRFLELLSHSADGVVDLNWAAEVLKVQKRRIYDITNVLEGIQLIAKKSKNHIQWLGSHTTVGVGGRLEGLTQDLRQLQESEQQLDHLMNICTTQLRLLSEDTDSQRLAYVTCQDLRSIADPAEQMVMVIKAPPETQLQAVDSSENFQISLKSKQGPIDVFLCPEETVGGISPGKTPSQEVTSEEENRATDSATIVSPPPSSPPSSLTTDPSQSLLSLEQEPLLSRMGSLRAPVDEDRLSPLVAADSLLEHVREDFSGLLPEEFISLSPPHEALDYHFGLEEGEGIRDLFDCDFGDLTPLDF
How it was run: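 Liver-derived HepG2 cells expressing transfected promoter-driven reporter units received test chemical for 24 hours. Signal gains or losses were fitted bidirectionally against DMSO.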

[11] = ATG_E_Box_CIS: Attagene CIS-FACTORIAL HepG2 Assay for human Enhancer Box (E-box) (AID 2282936); conditions: HepG2 E-box cis-reporter transcription, actives raise or lower the signal
How it was run: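 In this cell-based setup, HepG2 cells bearing transfected promoter-driven reporter units were exposed to chemicals for 24 h; reporter transcripts were amplified, 6-FAM-labelled, cut with HpaI and sized by capillary electrophoresis.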

[12] = ATG_M_61_CIS: Attagene CIS-FACTORIAL HepG2 Assay for M61 Transcription Factor (Internal Marker) (AID 2282937); conditions: HepG2 Attagene CIS-FACTORIAL M61 internal marker reporter; actives raise or lower the signal
How it was run: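 Using transiently transfected HepG2 liver cells, reporter transcript levels were assessed 24 h post-dosing by RT-PCR and capillary electrophoresis. Changes in either direction were fitted relative to DMSO controls.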

[13] = ATG_EGR_CIS: Attagene CIS-FACTORIAL HepG2 Assay for human Early Growth Response 1 (EGR1) (AID 2282938); conditions: HepG2 Attagene CIS-FACTORIAL EGR reporter mRNA; actives raise or lower the signal
How it was run: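 Fluorescent capillary-electrophoresis signal of reporter cDNA fragments serves as read-out. HepG2 cells bear transiently transfected cis-promoter reporter units and are exposed 24 h; gain- or loss-of-signal is fitted against DMSO.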

[14] = ATG_M_19_CIS: Attagene CIS-FACTORIAL HepG2 Assay for M19 Transcription Factor (Internal Marker) (AID 2282939); conditions: HepG2 Attagene CIS-FACTORIAL M19 internal marker reporter; actives raise or lower the signal
How it was run: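 Chemical-treated HepG2 (24 h) with MRTU constructs; reporter transcripts detected by fluorescent RT-PCR fragment analysis on capillary electrophoresis. Internal background marker, DMSO as baseline.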

[15] = ATG_ERE_CIS: Attagene CIS-FACTORIAL HepG2 Assay for Estrogen Response Element (ERE) (AID 2282940); conditions: HepG2 ERE cis-reporter, Attagene RNA transcript; actives raise or lower the signal
How it was run: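 Human liver cells (HepG2) bearing transiently transfected, promoter-regulated reporter units were exposed 24 h. Reporter mRNA induction was detected by capillary electrophoresis of labelled RT-PCR products and fitted bidirectionally to DMSO.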

[16] = ATG_Ets_CIS: Attagene CIS-FACTORIAL HepG2 Assay for human Erythroblast Transformation Specific (ETS) (AID 2282941); conditions: HepG2 ETS cis-reporter transcription, actives raise or lower the signal
How it was run: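 Cis-regulated reporter mRNA induction in HepG2 (transient transfection), 24 h exposure, RT-PCR plus capillary electrophoresis detection; DMSO serves as negative control and baseline.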

[17] = molecular target: Hepatocyte nuclear factor 3-beta (Homo sapiens) (UniProt Q9Y261); test: ATG_FoxA2_CIS: Attagene CIS-FACTORIAL HepG2 Assay for human Forkhead box A2 (FOXA2) (AID 2282942); conditions: HepG2 cis-reporter transcription factor activity, 24 h; actives raise or lower the signal
Chain of Hepatocyte nuclear factor 3-beta (Homo sapiens) (Q9Y261 whole entry, looked up, the tested form may be a part): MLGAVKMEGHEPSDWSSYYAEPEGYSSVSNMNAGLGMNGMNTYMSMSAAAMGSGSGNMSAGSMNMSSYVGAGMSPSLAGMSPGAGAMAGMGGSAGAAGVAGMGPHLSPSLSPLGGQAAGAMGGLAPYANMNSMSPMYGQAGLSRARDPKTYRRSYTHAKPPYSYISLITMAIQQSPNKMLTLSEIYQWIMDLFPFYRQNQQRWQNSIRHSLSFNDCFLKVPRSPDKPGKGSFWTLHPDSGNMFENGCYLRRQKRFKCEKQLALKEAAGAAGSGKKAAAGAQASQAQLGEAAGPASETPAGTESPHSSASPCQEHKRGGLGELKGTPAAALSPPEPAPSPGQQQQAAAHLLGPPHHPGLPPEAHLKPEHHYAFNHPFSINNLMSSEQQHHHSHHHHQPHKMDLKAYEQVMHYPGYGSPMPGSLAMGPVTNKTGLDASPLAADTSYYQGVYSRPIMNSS
How it was run: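 Fluorescence signal of reporter cDNA fragments, separated by capillary electrophoresis, reflects endogenous transcription factor activity in transfected HepG2 after 24 h. Both increases and decreases fitted against DMSO.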

[18] = ATG_FoxO_CIS: Attagene CIS-FACTORIAL HepG2 Assay for human Forkhead box O (FoxO) (AID 2282943); conditions: HepG2 Attagene cis-reporter, FoxO element, mRNA; actives raise or lower the signal
How it was run: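 Transfected HepG2 reporter cells exposed to test chemical for 24 h; reporter RNA measured by reverse transcription, PCR and fluorescent capillary electrophoresis; curves fitted for increases and decreases against DMSO.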

[19] = ATG_GATA_CIS: Attagene CIS-FACTORIAL HepG2 Assay for human GATA Binding Protein (AID 2282944); conditions: HepG2 GATA cis-element reporter, Attagene multiplex mRNA; actives raise or lower the signal
How it was run: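 Transfected cis-reporter HepG2 cells were treated with chemicals for 24 hours. Total RNA was then converted to cDNA, amplified with reporter-specific primers and analysed by fluorescent capillary electrophoresis, using DMSO-treated wells as baseline.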

[20] = ATG_DR4_LXR_CIS: Attagene CIS-FACTORIAL HepG2 Assay for human Liver X Receptor (LXR), DR4 submotif (AID 2282929); conditions: HepG2 Attagene DR4 cis-reporter, mRNA transcription; actives raise or lower the signal
How it was run: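 After transient transfection with multiplexed cis-promoter reporter units, HepG2 cells received test chemicals for 24 h. Reporter mRNA induction, detected by fluorescence after RT-PCR and capillary electrophoresis, was scored relative to DMSO.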

Measured: AC50

COc1ccc(C(=O)/C(Br)=C\C(=O)O)cc1
active: [3] 129 µM | [4] 36 µM | [6] 26.4 µM | [13] 68 µM
inactive: [1] | [2] | [5] | [7] | [8] | [9] | [10] | [11] | [12] | [14] | [15] | [16] | [17] | [18] | [19]

CC(C)=CCCC(C)=CC#N
inactive: [1] | [2] | [3] | [4] | [5] | [6] | [7] | [8] | [9] | [10] | [11] | [12] | [13] | [16] | [17] | [18]
active: [15] 172 µM

CC(C)(C)NC(=O)[C@H]1CC[C@H]2[C@@H]3CC[C@H]4NC(=O)C=C[C@]4(C)[C@H]3CC[C@]12C
inactive: [1] | [2] | [3] | [4] | [20] | [6] | [7] | [8] | [9] | [10] | [11] | [12] | [13] | [14] | [15] | [16] | [17] | [18] | [19]

CC(C)=NNC(N)=S
inactive: [1] | [2] | [3] | [4] | [20] | [6] | [7] | [8] | [9] | [10] | [11] | [12] | [14] | [15] | [16] | [18] | [19]

CC(CC(C)C)=NO
inactive: [1] | [2] | [3] | [4] | [20] | [6] | [7] | [8] | [9] | [10] | [11] | [12] | [13] | [14] | [15] | [16] | [17] | [18] | [19]

C=CC(=O)NCOCCCC
inactive: [1] | [2] | [3] | [4] | [20] | [6] | [7] | [8] | [9] | [10] | [12] | [13] | [14] | [15] | [16] | [17] | [18] | [19]

Cc1ccccc1CCO
inactive: [1] | [2] | [3] | [4] | [5] | [6] | [7] | [8] | [9] | [10] | [11] | [12] | [14] | [15] | [16] | [17] | [18] | [19]

CC(CCC(=O)O)(c1ccc(O)cc1)c1ccc(O)cc1
active: [1] 13.4 µM | [15] 50.4 µM
inactive: [2] | [3] | [4] | [5] | [6] | [7] | [8] | [9] | [10] | [11] | [12] | [13] | [14] | [16] | [17] | [18] | [19]

From PubChem BioAssay (EPA / NIEHS)
